According to PubChem BioAssay (NCATS):
Inconclusive results are not listed. Where a call stands in place of a potency, no number is given. Calls of active or inactive are those of the source. Calls come from the whole dose curve; as a rule, active = well fitted curve in the direction sought with a large enough effect; inconclusive = small, poorly fitted or top-dose-only effect, or another doubt; inactive = no such curve, though single readings can be large; an effect the other way counts as inactive or inconclusive.

How the values were obtained:
[1] = target: Aldehyde dehydrogenase, mitochondrial (Homo sapiens) (UniProt P05091); test: qHTS for Inhibitors of the Aldehyde Dehydrogenase Family (ALDH2) Primary screen (AID 2061308); settings: ALDH2 enzyme inhibition qHTS, 1536-well; series mostly up to 56 µM; note: nearly all actives have a fitted effect of over 55% in size
[2] = target: Retinaldehyde dehydrogenase 3 (Homo sapiens) (UniProt P47895); test: qHTS for Inhibitors of the Aldehyde Dehydrogenase Family (ALDH1A3) Primary screen (AID 2061315); settings: ALDH inhibition qHTS; series mostly up to 56 µM

Row | Structure (SMILES) | Potency [1] | Potency [2]
1 | CC(C)c1ccccc1-c1nc(NCc2ccc(-c3cccnc3)cc2)c2ccccc2n1 | inactive | inactive
2 | O=S(=O)(c1ccc(Br)cc1)N1CCN(S(=O)(=O)c2ccc3c(c2)OCCO3)CC1 | inactive | inactive
3 | CCOC(=O)C1CCN(C(=O)C2(NC(=O)Nc3ccccc3Cl)CCC2)CC1 | inactive | inactive
4 | O=C(CNC(=O)c1ccncc1)OC(C(=O)Nc1cc(C(F)(F)F)ccc1Cl)c1ccccc1 (configuration not stated) | inactive | inactive
5 | CCNC(=O)c1ccc(-c2ccc3ncnc(NCc4nc(C)cs4)c3c2)o1 | inactive | inactive
6 | COc1ccc2nc(-c3ccccc3OC)sc2c1 | inactive | inactive
7 | CC(=O)O[C@@]1(C)[C@@H]2CC(=C(C)C)C(=O)C[C@@]2(C)CC[C@H]1OC(=O)C1(C)OC1C (some centres not stated) | inactive | inactive
8 | Cc1ccc(-c2ccc(=O)n(CC(=O)NCCC3CC3)n2)cc1 | inactive | inactive
9 | Nc1ccc(-c2cccc3c(=O)cc(N4CCOCC4)oc23)cc1 | inactive | inactive
10 | COc1cc(O)c(C(CC(=O)N2CCC(c3ccccc3)CC2)c2ccc(OC)c(OC)c2)c(OC)c1 (configuration not stated) | inactive | inactive
11 | CNc1cc2c(cc1S(=O)(=O)Nc1ccc(C)c(C)c1)CCC(=O)N2 | inactive | inactive
12 | C=C(C(=O)OC[C@H]1O[C@@H](OC(=O)/C=C/c2ccccc2)[C@H](O)[C@@H](O)[C@@H]1O)C(O)CO (some centres not stated) | inactive | inactive
13 | Cc1cc2c(s1)c1cnn(Cc3ccc(F)c(F)c3F)c(=O)c1n2C | inactive | inactive
14 | C#CCOc1ccc(C(C)=O)cc1-c1nnc2n1N=C(c1ccc(OC)c(O[C@@H]3CCOC3)c1)CS2 | inactive | inactive
15 | Nc1ccc2c(c1)C(=O)NS2(=O)=O | inactive | inactive
16 | Cc1ccc(C(=O)NC2CCN(C#N)CC2)cc1 | inactive | inactive
17 | Cc1cc2c(s1)c1cnn(Cc3cc(F)ccc3C)c(=O)c1n2C | inactive | inactive
18 | Cc1ccc(NS(=O)(=O)c2ccc3c(c2)CCC(=O)N3C)cc1Cl | inactive | inactive
19 | O=C1CCCC2=C1C(c1ccc(F)cc1)N=C(Nc1nc3ccccc3o1)N2 (configuration not stated) | inactive | inactive
20 | O=C1c2ccccc2C(=O)N1c1ccc(Cl)cc1 | inactive | inactive
21 | Cc1cc2c(s1)c1cnn(Cc3cccc(C(F)(F)F)c3)c(=O)c1n2C | inactive | inactive

Row | Structure (SMILES) | Potency [1] | Potency [2]
22 | CCC(C)/C=C(C)/C=C/C1=CC2=CC(=O)C(C)(O)C(OC(C)=O)C2CO1 (configuration not stated) | inactive | inactive
23 | C/C1=C\CCC2=CC(OC2=O)C(C)(C)/C=C/C1=O (configuration not stated) | inactive | inactive
24 | Oc1cccc2cc(Nc3ccccc3)cnc12 | inactive | inactive
25 | Cc1ccc(-c2cc(C(=O)Nc3ccc(-c4nn[nH]n4)cc3)c3ccccc3n2)cc1C | inactive | inactive
26 | Oc1cccc2cc(CNc3ccccc3F)cnc12 | inactive | inactive
27 | O=C(OCC#CCSc1nnc(-c2cccc3ccccc23)o1)c1ccc(OC(F)F)cc1 | inactive | inactive
28 | COc1cc(F)c(S(=O)(=O)N2CCN(S(=O)(=O)c3ccco3)CC2)c(F)c1 | inactive | inactive
29 | CC1CCC2(C1)N=C(Nc1nc3ccccc3o1)NC1=C2C(=O)CCC1 (configuration not stated) | inactive | inactive
30 | Cc1ccc(NS(=O)(=O)c2cc3c(cc2Cl)NC(=O)C3)cc1C | inactive | inactive
31 | O=S(=O)(c1ccccc1)N1CCN(c2nc(C3CC3)nc3ccccc23)CC1 | inactive | inactive
32 | COc1cc(OC)cc(-c2nnc3n2N=C(c2cc(OC)ccc2OC)CS3)c1 | inactive | inactive
33 | Cn1cc2ccc(-c3ccc4ncnc(NCc5cccs5)c4c3)cc2n1 | inactive | inactive
34 | Cc1ccc(NC(=O)c2cnn3c(C)cc(C)nc23)cc1 | inactive | inactive
35 | Cc1cc(C)n2ncc(C(=O)Nc3ccncc3)c2n1 | inactive | inactive
36 | Cc1cc2c(s1)c1cnn(Cc3c(F)cccc3C(F)(F)F)c(=O)c1n2C | inactive | inactive
37 | Cc1ccc(NS(=O)(=O)c2ccc3c(c2)n(C)c(=O)n3C)cc1C | inactive | inactive
38 | CC(Cc1ccccc1)C(=O)Nc1ccc(Cl)cc1C(=O)O (configuration not stated) | inactive | inactive
39 | Cc1ccc(N2CCC(CNc3nc(-c4ccccc4C(C)C)ncc3C)CC2)cn1 | inactive | inactive
40 | COc1ccc2c(c1)N1C(=O)C[C@@]34C=CC[N@+]5([O-])CC[C@H]2[C@H](CC3)[C@@]145 | inactive | inactive
41 | CC1CC(O)/C=C/C(O)/C=C\C(=O)O1 (configuration not stated) | inactive | inactive
